Results reported in PMC11006913.
Substitutions are numbered along the chain they refer to.

Columns and labels:
Test in all cases: PBM; 200 nM protein, PBS
Conditions in all cases: dsDNA, one strand shown
[1] = molecular target: HOXB4 (Homo sapiens, UniProt P17483 148-234)
[2] = molecular target: T1, VENTX (Homo sapiens, UniProt O95231 78-163, R121Q)
T1 sequence: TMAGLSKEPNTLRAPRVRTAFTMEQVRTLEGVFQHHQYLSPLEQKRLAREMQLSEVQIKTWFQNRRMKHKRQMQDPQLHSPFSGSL

[3] = molecular target: HOXA4 (Homo sapiens, UniProt Q00056 201-287, W262R)
HOXA4 (Homo sapiens, UniProt Q00056 201-287, W262R), sequence (Q00056 201-287 W262R): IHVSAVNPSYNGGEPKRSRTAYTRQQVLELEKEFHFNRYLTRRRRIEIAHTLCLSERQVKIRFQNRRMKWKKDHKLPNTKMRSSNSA

[4] = molecular target: ALX4 (Homo sapiens, UniProt Q9H161 200-286)
ALX4, sequence (Q9H161 200-286): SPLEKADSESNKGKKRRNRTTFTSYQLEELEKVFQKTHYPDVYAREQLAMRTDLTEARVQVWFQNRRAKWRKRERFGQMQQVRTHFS

[5] = molecular target: PRRX1 (Homo sapiens, UniProt P54821 80-166, F113S)
PRRX1 (Homo sapiens, UniProt P54821 80-166, F113S), sequence (P54821 80-166 F113S): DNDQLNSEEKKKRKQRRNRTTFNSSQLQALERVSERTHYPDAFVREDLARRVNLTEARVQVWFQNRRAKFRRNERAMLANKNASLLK

[6] = molecular target: T2, VENTX (Homo sapiens, UniProt O95231 78-163, Y115F)
T2 sequence: T1 sequence with Y38F, Q44R

[7] = molecular target: HOXB6 (Homo sapiens, UniProt P17509 132-218, K202E)
HOXB6 (Homo sapiens, UniProt P17509 132-218, K202E), sequence (P17509 132-218 K202E): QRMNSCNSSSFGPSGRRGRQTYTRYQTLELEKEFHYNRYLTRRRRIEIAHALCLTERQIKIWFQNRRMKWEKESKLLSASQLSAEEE

[8] = molecular target: HOXA2 (Homo sapiens, UniProt O43364 129-215, R185T)
HOXA2 (Homo sapiens, UniProt O43364 129-215, R185T), sequence (O43364 129-215 R185T): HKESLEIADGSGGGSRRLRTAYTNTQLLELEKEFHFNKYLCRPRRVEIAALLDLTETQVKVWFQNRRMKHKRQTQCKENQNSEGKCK

[9] = molecular target: HOXA4 (Homo sapiens, UniProt Q00056 201-287, R217L)
HOXA4 (Homo sapiens, UniProt Q00056 201-287, R217L), sequence (Q00056 201-287 R217L): as the sequence (Q00056 201-287 W262R) above, with R17L, R62W counted along it

[10] = molecular target: HOXB4 (Homo sapiens, UniProt P17483 148-234, V174I)
HOXB4 (Homo sapiens, UniProt P17483 148-234, V174I), sequence (P17483 148-234 V174I): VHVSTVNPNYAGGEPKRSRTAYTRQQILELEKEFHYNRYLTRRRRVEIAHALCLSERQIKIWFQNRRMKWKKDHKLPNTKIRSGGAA

[11] = molecular target: T3, PAX4 (Homo sapiens, UniProt O43316 9-242, R200Q)
T3 sequence: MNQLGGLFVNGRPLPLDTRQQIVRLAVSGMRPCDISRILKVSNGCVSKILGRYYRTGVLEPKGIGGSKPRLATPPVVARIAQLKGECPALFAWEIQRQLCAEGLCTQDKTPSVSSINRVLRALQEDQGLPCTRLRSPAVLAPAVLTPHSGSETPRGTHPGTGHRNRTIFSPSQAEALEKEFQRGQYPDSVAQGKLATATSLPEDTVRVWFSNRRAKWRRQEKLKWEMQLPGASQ

[12] = molecular target: HOXA4 (Homo sapiens, UniProt Q00056 201-287)
HOXA4 (Homo sapiens, UniProt Q00056 201-287), sequence (Q00056 201-287): as the sequence (Q00056 201-287 W262R) above, with R62W counted along it

[13] = molecular target: MSX2 (Homo sapiens, UniProt P35548 130-214)
MSX2 (Homo sapiens, UniProt P35548 130-214), sequence (P35548 130-214): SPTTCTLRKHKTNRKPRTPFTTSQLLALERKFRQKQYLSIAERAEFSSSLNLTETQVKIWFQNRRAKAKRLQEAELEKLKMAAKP

[14] = molecular target: MSX2 (Homo sapiens, UniProt P35548 130-214, F161Y)
MSX2 (Homo sapiens, UniProt P35548 130-214, F161Y), sequence (P35548 130-214 F161Y): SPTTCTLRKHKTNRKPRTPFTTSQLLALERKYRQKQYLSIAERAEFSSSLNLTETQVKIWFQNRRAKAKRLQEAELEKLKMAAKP

[15] = molecular target: HOXA4 (Homo sapiens, UniProt Q00056 201-287, W262F)
HOXA4 (Homo sapiens, UniProt Q00056 201-287, W262F), sequence (Q00056 201-287 W262F): as the sequence (Q00056 201-287 W262R) above, with R62F counted along it

[16] = molecular target: PRRX1 (Homo sapiens, UniProt P54821 80-166)
PRRX1 (Homo sapiens, UniProt P54821 80-166), sequence (P54821 80-166): as the sequence (P54821 80-166 F113S) above, with S34F counted along it

[17] = molecular target: HOXB6 (Homo sapiens, UniProt P17509 132-218)
HOXB6 (Homo sapiens, UniProt P17509 132-218), sequence (P17509 132-218): as the sequence (P17509 132-218 K202E) above, with E71K counted along it

[18] = molecular target: HOXA2 (Homo sapiens, UniProt O43364 129-215, R185K)
HOXA2 (Homo sapiens, UniProt O43364 129-215, R185K), sequence (O43364 129-215 R185K): as the sequence (O43364 129-215 R185T) above, with T57K counted along it

[19] = molecular target: VAX1 (Homo sapiens, UniProt Q5SQQ9 86-172, T142I)
VAX1 (Homo sapiens, UniProt Q5SQQ9 86-172, T142I), sequence (Q5SQQ9 86-172 T142I): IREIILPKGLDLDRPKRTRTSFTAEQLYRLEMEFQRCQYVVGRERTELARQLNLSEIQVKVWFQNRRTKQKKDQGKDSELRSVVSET

[20] = molecular target: VAX1 (Homo sapiens, UniProt Q5SQQ9 86-172, K157R)
VAX1 (Homo sapiens, UniProt Q5SQQ9 86-172, K157R), sequence (Q5SQQ9 86-172 K157R): as the sequence (Q5SQQ9 86-172 T142I) above, with I57T, K72R counted along it

HOXB4 (Homo sapiens, UniProt P17483 148-234), sequence (P17483 148-234): as the sequence (P17483 148-234 V174I) above, with I27V counted along it

Sequence | binding signal [1] | binding signal [2] | binding signal [3] | binding signal [4] | binding signal [5] | binding signal [6] | binding signal [7] | binding signal [8] | binding signal [9] | binding signal [10] | binding signal [11] | binding signal [12] | binding signal [13] | binding signal [14] | binding signal [15] | binding signal [16] | binding signal [17] | binding signal [18] | binding signal [19] | binding signal [20]
AATTAATC | 13.2 upbm affinity estimate (log intensity, higher = more binding, comparable within an allelic series) | 11.8 upbm affinity estimate (log intensity, higher = more binding, comparable within an allelic series) | 10.6 upbm affinity estimate (log intensity, higher = more binding, comparable within an allelic series) | 13.9 upbm affinity estimate (log intensity, higher = more binding, comparable within an allelic series) | 11.3 upbm affinity estimate (log intensity, higher = more binding, comparable within an allelic series) | 11.5 upbm affinity estimate (log intensity, higher = more binding, comparable within an allelic series) | 10 upbm affinity estimate (log intensity, higher = more binding, comparable within an allelic series) | 12.6 upbm affinity estimate (log intensity, higher = more binding, comparable within an allelic series) | 12.3 upbm affinity estimate (log intensity, higher = more binding, comparable within an allelic series) | 13.9 upbm affinity estimate (log intensity, higher = more binding, comparable within an allelic series) | 12.2 upbm affinity estimate (log intensity, higher = more binding, comparable within an allelic series) | 13.9 upbm affinity estimate (log intensity, higher = more binding, comparable within an allelic series) | 13.3 upbm affinity estimate (log intensity, higher = more binding, comparable within an allelic series) | 13 upbm affinity estimate (log intensity, higher = more binding, comparable within an allelic series) | 11.3 upbm affinity estimate (log intensity, higher = more binding, comparable within an allelic series) | 13.3 upbm affinity estimate (log intensity, higher = more binding, comparable within an allelic series) | 11.6 upbm affinity estimate (log intensity, higher = more binding, comparable within an allelic series) |  |  | 
GGCAGGCC | 7.41 upbm affinity estimate (log intensity, higher = more binding, comparable within an allelic series) |  |  |  |  |  |  |  |  | 7.33 upbm affinity estimate (log intensity, higher = more binding, comparable within an allelic series) | 9.21 upbm affinity estimate (log intensity, higher = more binding, comparable within an allelic series) |  |  |  |  |  |  |  |  | 
CAATTACC | 13 upbm affinity estimate (log intensity, higher = more binding, comparable within an allelic series) | 11.7 upbm affinity estimate (log intensity, higher = more binding, comparable within an allelic series) |  | 13.9 upbm affinity estimate (log intensity, higher = more binding, comparable within an allelic series) | 10.9 upbm affinity estimate (log intensity, higher = more binding, comparable within an allelic series) | 11.5 upbm affinity estimate (log intensity, higher = more binding, comparable within an allelic series) | 9.82 upbm affinity estimate (log intensity, higher = more binding, comparable within an allelic series) | 12.6 upbm affinity estimate (log intensity, higher = more binding, comparable within an allelic series) | 11.9 upbm affinity estimate (log intensity, higher = more binding, comparable within an allelic series) | 13.7 upbm affinity estimate (log intensity, higher = more binding, comparable within an allelic series) |  |  | 13.8 upbm affinity estimate (log intensity, higher = more binding, comparable within an allelic series) | 13.5 upbm affinity estimate (log intensity, higher = more binding, comparable within an allelic series) |  | 13.3 upbm affinity estimate (log intensity, higher = more binding, comparable within an allelic series) | 11.8 upbm affinity estimate (log intensity, higher = more binding, comparable within an allelic series) | 13.1 upbm affinity estimate (log intensity, higher = more binding, comparable within an allelic series) | 12.5 upbm affinity estimate (log intensity, higher = more binding, comparable within an allelic series) | 12.5 upbm affinity estimate (log intensity, higher = more binding, comparable within an allelic series)
CAATTAGC | 13.3 upbm affinity estimate (log intensity, higher = more binding, comparable within an allelic series) | 12.6 upbm affinity estimate (log intensity, higher = more binding, comparable within an allelic series) | 10.5 upbm affinity estimate (log intensity, higher = more binding, comparable within an allelic series) | 14.1 upbm affinity estimate (log intensity, higher = more binding, comparable within an allelic series) | 11.1 upbm affinity estimate (log intensity, higher = more binding, comparable within an allelic series) | 12.3 upbm affinity estimate (log intensity, higher = more binding, comparable within an allelic series) |  | 13.4 upbm affinity estimate (log intensity, higher = more binding, comparable within an allelic series) | 11.9 upbm affinity estimate (log intensity, higher = more binding, comparable within an allelic series) | 14 upbm affinity estimate (log intensity, higher = more binding, comparable within an allelic series) | 12 upbm affinity estimate (log intensity, higher = more binding, comparable within an allelic series) | 13.9 upbm affinity estimate (log intensity, higher = more binding, comparable within an allelic series) | 14.1 upbm affinity estimate (log intensity, higher = more binding, comparable within an allelic series) | 13.8 upbm affinity estimate (log intensity, higher = more binding, comparable within an allelic series) | 11.5 upbm affinity estimate (log intensity, higher = more binding, comparable within an allelic series) | 13.4 upbm affinity estimate (log intensity, higher = more binding, comparable within an allelic series) |  | 13.6 upbm affinity estimate (log intensity, higher = more binding, comparable within an allelic series) | 13.3 upbm affinity estimate (log intensity, higher = more binding, comparable within an allelic series) | 13.3 upbm affinity estimate (log intensity, higher = more binding, comparable within an allelic series)
AACAATTA |  | 11.7 upbm affinity estimate (log intensity, higher = more binding, comparable within an allelic series) | 10.6 upbm affinity estimate (log intensity, higher = more binding, comparable within an allelic series) | 13.6 upbm affinity estimate (log intensity, higher = more binding, comparable within an allelic series) | 11.1 upbm affinity estimate (log intensity, higher = more binding, comparable within an allelic series) |  | 10 upbm affinity estimate (log intensity, higher = more binding, comparable within an allelic series) |  | 11.9 upbm affinity estimate (log intensity, higher = more binding, comparable within an allelic series) | 13.6 upbm affinity estimate (log intensity, higher = more binding, comparable within an allelic series) |  | 13.6 upbm affinity estimate (log intensity, higher = more binding, comparable within an allelic series) | 13.9 upbm affinity estimate (log intensity, higher = more binding, comparable within an allelic series) | 13.5 upbm affinity estimate (log intensity, higher = more binding, comparable within an allelic series) | 11.3 upbm affinity estimate (log intensity, higher = more binding, comparable within an allelic series) |  |  |  |  | 
CCCTACGG | 7.88 upbm affinity estimate (log intensity, higher = more binding, comparable within an allelic series) | 8.13 upbm affinity estimate (log intensity, higher = more binding, comparable within an allelic series) | 9.76 upbm affinity estimate (log intensity, higher = more binding, comparable within an allelic series) |  |  | 8.13 upbm affinity estimate (log intensity, higher = more binding, comparable within an allelic series) |  |  | 9.8 upbm affinity estimate (log intensity, higher = more binding, comparable within an allelic series) | 7.93 upbm affinity estimate (log intensity, higher = more binding, comparable within an allelic series) |  | 9.86 upbm affinity estimate (log intensity, higher = more binding, comparable within an allelic series) |  |  | 9.84 upbm affinity estimate (log intensity, higher = more binding, comparable within an allelic series) |  |  |  |  | 
